# The source made the active and inactive calls. The calls were made as follows: active = hit-call score of the fitted dose curve at least 0.9, where 1 is the maximum; inactive = score below 0.9.
# Legend:
# Details in all cases: mRNA level, 48 h; actives raise or lower the signal
# [1] = read-out: ATP-citrate lyase (ACLY), ACLY (gene 47); test: LTEA_HepaRG_ACLY: Life Technologies and Expression Analysis (LTEA) Assay for ATP-citrate lyase (ACLY) using HepaRG (AID 2283466)
# Procedure, shortened: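 ACLY expression changes in human HepaRG liver cells are quantified by qRT-PCR after 48 h exposure to test chemicals (maximum 100 uM, half-log steps). Values are fitted in both directions relative to 0.5% DMSO vehicle.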
# [2] = read-out: Peroxisomal acyl-coenzyme A oxidase 1 (ACOX1) gene, ACOX1 (gene 51); test: LTEA_HepaRG_ACOX1: Life Technologies and Expression Analysis (LTEA) Assay for Peroxisomal acyl-coenzyme A oxidase 1 (ACOX1) gene using HepaRG (AID 2283467)
# Procedure, shortened: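 Human HepaRG hepatic cultures, 48 h treatment with test chemicals up to 100 uM. ACOX1 expression read by qRT-PCR relative to 0.5% DMSO vehicle.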
# [3] = read-out: Alkaline Phosphatase, Placental (ALPP) gene, ALPP (gene 250); test: LTEA_HepaRG_ALPP: Life Technologies and Expression Analysis (LTEA) Assay for Alkaline Phosphatase, Placental (ALPP) gene using HepaRG (AID 2283468)
# Procedure, shortened: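 ALPP transcript level, measured by qRT-PCR and normalized to three housekeeping genes (ACTB, GAPDH, POLR2A), after 48 h dosing of differentiated HepaRG in serum-free induction medium. Top concentration 100 uM with half-log dilutions (8 points, 0.5% DMSO, duplicates); bidirectional fitting relative to DMSO.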
# [4] = read-out: Bcl-2 (BAD) gene, BAD (gene 572); test: LTEA_HepaRG_BAD: Life Technologies and Expression Analysis (LTEA) Assay for Bcl-2 (BAD) gene using HepaRG (AID 2283469)
# Procedure, shortened: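 Activity values reflect up- or down-regulation of BAD mRNA in human HepaRG hepatic cells treated 48 h in serum-free medium, with eight-point half-log dosing capped at 100 uM and 0.5% DMSO vehicle.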
# [5] = read-out: adenosine kinase (ADK) gene, ADK (gene 132); test: LTEA_HepaRG_ADK: Life Technologies and Expression Analysis (LTEA) Assay for adenosine kinase (ADK) gene using HepaRG (AID 2283471)
# Procedure, shortened: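 ADK expression quantified by qRT-PCR, normalised to three housekeeping genes, after 48 h exposure of HepaRG cells to eight concentrations (top 100 uM, half-log steps, duplicate, 0.5% DMSO). Up- or down-regulation fitted relative to vehicle.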
# [6] = read-out: Alpha-fetoprotein (AFP) gene, AFP (gene 174); test: LTEA_HepaRG_AFP: Life Technologies and Expression Analysis (LTEA) Assay for Alpha-fetoprotein (AFP) gene using HepaRG (AID 2283472)
# Procedure, shortened: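 qRT-PCR (Fluidigm TaqMan) readout of AFP transcript, normalized to three housekeeping genes, fitted bidirectionally against 0.5% DMSO baseline. HepaRG cells received chemicals for 48 h in serum-free induction medium, top concentration 100 uM, half-log steps.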
# [7] = read-out: Apolipoprotein A-V (APOA5) gene, APOA5 (gene 116519); test: LTEA_HepaRG_APOA5: Life Technologies and Expression Analysis (LTEA) Assay for Apolipoprotein A-V (APOA5) gene using HepaRG (AID 2283474)
# Procedure, shortened: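 APOA5 transcript levels were quantified by qRT-PCR, normalized to three housekeeping genes, after 48 h chemical treatment of HepaRG cells (8 points, 100 uM maximum, half-log steps, 0.5% DMSO). Curves fitted in both directions against vehicle.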
# [8] = read-out: Apoptosis regulator Bcl-2 (Homo sapiens) (UniProt P10415); test: LTEA_HepaRG_BCL2: Life Technologies and Expression Analysis (LTEA) Assay for Bcl-2 gene using HepaRG (AID 2283475);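 also: BCL2 transcript by TaqMan qRT-PCR normalised to ACTB GAPDH and POLR2A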
# Procedure, shortened: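 qRT-PCR read-out (Fluidigm TaqMan) of BCL2 transcript, normalised to three housekeeping genes, after 48 h chemical exposure of HepaRG cells; 8-point half-log series, top 100 uM, 0.5% DMSO vehicle. Gain or loss of signal fitted relative to DMSO baseline.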
# [9] = read-out: Caspase-3 (Homo sapiens) (UniProt P42574); test: LTEA_HepaRG_CASP3: Life Technologies and Expression Analysis (LTEA) Assay for cysteine-aspartic acid protease (CASP3) using HepaRG (AID 2283477)
# Procedure, shortened: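 Expression of CASP3 was quantified by TaqMan qRT-PCR against three housekeeping genes (ACTB, GAPDH, POLR2A), bidirectionally versus 0.5% DMSO. HepaRG cultures received compounds in duplicate, top 100 uM with half-log steps, for 48 h in serum-free induction medium.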
# [10] = read-out: cysteine-aspartic acid protease (CASP8), CASP8 (gene 841); test: LTEA_HepaRG_CASP8: Life Technologies and Expression Analysis (LTEA) Assay for cysteine-aspartic acid protease (CASP8) using HepaRG (AID 2283480)
# Procedure, shortened: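 Concentration-response in duplicate up to 100 uM (half-log steps, 0.5% DMSO) on differentiated HepaRG cultures for 48 h. Expression change of CASP8 mRNA is determined by TaqMan qRT-PCR with housekeeping-gene normalization.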
# [11] = read-out: Cytochrome P450 (CYP2B6), CYP2B6 (gene 1555); test: LTEA_HepaRG_CYP2B6: Life Technologies and Expression Analysis (LTEA) Assay for Cytochrome P450 (CYP2B6) using HepaRG (AID 2283481)
# Procedure, shortened: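 CYP2B6 transcript level quantified by qRT-PCR against three housekeeping genes, fitted bidirectionally relative to DMSO. HepaRG cultures received chemicals for 48 h, 8-point half-log series from 100 uM in 0.5% DMSO, duplicate wells, serum-free induction medium.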
# [12] = read-out: Cytochrome P450 2C19 (Homo sapiens) (UniProt P33261); test: LTEA_HepaRG_CYP2C19: Life Technologies and Expression Analysis (LTEA) Assay for CYP2C19 using HepaRG (AID 2283482)
# Procedure, shortened: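 CYP2C19 transcript levels by qRT-PCR, normalized to three housekeeping genes, in HepaRG cells after 48 h chemical exposure. Eight-point half-log series topping at 100 uM, 0.5% DMSO vehicle. Increases and decreases both fitted against DMSO.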
# [13] = read-out: CYP2C8 (gene 1558); test: LTEA_HepaRG_CYP2C8: Life Technologies and Expression Analysis (LTEA) Assay for CYP2C8 using HepaRG (AID 2283483)
# Procedure, shortened: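 This is a transcriptional endpoint in HepaRG cultures: 48 h exposure, highest concentration 100 uM. CYP2C8 mRNA is quantified by TaqMan qRT-PCR.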
# [14] = read-out: CYP2C9 (gene 1559); test: LTEA_HepaRG_CYP2C9: Life Technologies and Expression Analysis (LTEA) Assay for CYP2C9 using HepaRG (AID 2283484)
# Procedure, shortened: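 Eight-point concentration-response (highest 100 uM, half-log dilutions) in HepaRG cells for 48 h; CYP2C9 expression by qRT-PCR normalized to ACTB, GAPDH, POLR2A. Bidirectional fit, DMSO baseline.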
# [15] = read-out: CYP2E1 (gene 1571); test: LTEA_HepaRG_CYP2E1: Life Technologies and Expression Analysis (LTEA) Assay for CYP2E1 using HepaRG (AID 2283485)
# Procedure, shortened: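 CYP2E1 transcript was measured by TaqMan qRT-PCR in human HepaRG cultures after 48 h chemical exposure (top 100 uM, half-log steps, 0.5% DMSO vehicle). Housekeeping-gene normalization; gain or loss fitted relative to DMSO baseline.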
# [16] = read-out: Bcl-2 (BID) gene, BID (gene 637); test: LTEA_HepaRG_BID: Life Technologies and Expression Analysis (LTEA) Assay for Bcl-2 (BID) gene using HepaRG (AID 2283476)
# Procedure, shortened: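 HepaRG, 48 h exposure, 8-pt half-log series, top 100 uM, 0.5% DMSO vehicle, duplicates. Readout: BID mRNA by TaqMan qRT-PCR; housekeeping-normalized; bidirectional curve fit vs DMSO baseline.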
# [17] = read-out: Cytochrome P450 (CYP24A1), CYP24A1 (gene 1591); test: LTEA_HepaRG_CYP24A1: Life Technologies and Expression Analysis (LTEA) Assay for Cytochrome P450 (CYP24A1) using HepaRG (AID 2283478)
# Procedure, shortened: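 mRNA of CYP24A1 quantified by TaqMan qRT-PCR (ACTB/GAPDH/POLR2A normalization) after 48 h chemical exposure of HepaRG cells, top concentration 100 uM, half-log steps, 0.5% DMSO vehicle, duplicates. Curves fitted bidirectionally against DMSO baseline.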
# [18] = read-out: Cytochrome P450 (CYP1A2), CYP1A2 (gene 1544); test: LTEA_HepaRG_CYP1A2: Life Technologies and Expression Analysis (LTEA) Assay for Cytochrome P450 (CYP1A2) using HepaRG (AID 2283479)
# Procedure, shortened: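 CYP1A2 transcript measured by TaqMan qRT-PCR against three housekeeping genes after 48-hour chemical exposure of HepaRG cells. Eight-point half-log series topping at 100 uM in 0.5% DMSO, duplicates; gain or loss fitted relative to vehicle.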
# Chain of Apoptosis regulator Bcl-2 (Homo sapiens) (P10415 whole entry, looked up): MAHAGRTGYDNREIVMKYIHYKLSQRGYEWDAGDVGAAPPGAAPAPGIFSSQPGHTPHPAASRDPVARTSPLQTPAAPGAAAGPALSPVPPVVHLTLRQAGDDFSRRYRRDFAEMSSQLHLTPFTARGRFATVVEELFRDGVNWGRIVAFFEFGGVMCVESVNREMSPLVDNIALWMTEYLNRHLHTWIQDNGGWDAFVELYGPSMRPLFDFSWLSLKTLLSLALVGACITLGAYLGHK
# Chain of Caspase-3 (Homo sapiens) (P42574 whole entry, looked up): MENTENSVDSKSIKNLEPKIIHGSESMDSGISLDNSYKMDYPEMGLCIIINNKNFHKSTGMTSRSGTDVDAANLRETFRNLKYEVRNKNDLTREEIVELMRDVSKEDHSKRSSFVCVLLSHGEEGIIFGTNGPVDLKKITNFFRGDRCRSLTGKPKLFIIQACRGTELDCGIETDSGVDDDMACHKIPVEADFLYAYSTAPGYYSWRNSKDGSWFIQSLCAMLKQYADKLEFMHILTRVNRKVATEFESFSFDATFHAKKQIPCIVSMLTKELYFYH
# Chain of Cytochrome P450 2C19 (Homo sapiens) (P33261 whole entry, looked up): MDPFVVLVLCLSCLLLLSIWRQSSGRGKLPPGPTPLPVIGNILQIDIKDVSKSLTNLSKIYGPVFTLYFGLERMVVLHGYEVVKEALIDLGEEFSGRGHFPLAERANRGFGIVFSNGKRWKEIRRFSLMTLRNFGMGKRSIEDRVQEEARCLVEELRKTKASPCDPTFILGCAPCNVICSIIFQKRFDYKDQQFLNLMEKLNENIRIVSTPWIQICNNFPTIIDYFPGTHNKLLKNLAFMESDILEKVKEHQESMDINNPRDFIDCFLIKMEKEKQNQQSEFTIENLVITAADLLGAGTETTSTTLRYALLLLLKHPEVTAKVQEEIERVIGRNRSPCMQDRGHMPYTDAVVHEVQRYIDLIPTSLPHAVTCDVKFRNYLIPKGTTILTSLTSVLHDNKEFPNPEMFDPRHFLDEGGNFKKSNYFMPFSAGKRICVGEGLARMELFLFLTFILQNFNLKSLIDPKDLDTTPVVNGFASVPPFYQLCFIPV
smiles,measurement,setting,value
CCNC(=O)NC(=O)C(C#N)=NOC,outcome,[1],inactive
same,outcome,[2],inactive
same,outcome,[3],inactive
same,outcome,[4],inactive
same,outcome,[5],inactive
same,AC50,[6],75.6 µM (active)
same,outcome,[7],inactive
same,outcome,[8],inactive
same,outcome,[9],inactive
same,outcome,[10],inactive
same,AC50,[11],3.37 µM (active)
same,outcome,[12],inactive
same,outcome,[13],inactive
same,outcome,[14],inactive
same,AC50,[15],50 µM (active)
COC(=O)c1c(C(F)F)nc(C(F)(F)F)c(C2=NCCS2)c1CC(C)C,outcome,[1],inactive
same,outcome,[2],inactive
same,outcome,[3],inactive
same,outcome,[4],inactive
same,outcome,[5],inactive
same,outcome,[6],inactive
same,outcome,[7],inactive
same,outcome,[8],inactive
same,outcome,[16],inactive
same,outcome,[9],inactive
same,outcome,[10],inactive
same,AC50,[12],50 µM (active)
same,AC50,[13],50 µM (active)
same,outcome,[14],inactive
same,AC50,[15],10.3 µM (active)
CCCCOCN(C(=O)CCl)c1c(CC)cccc1CC,outcome,[1],inactive
same,outcome,[2],inactive
same,outcome,[3],inactive
same,outcome,[4],inactive
same,outcome,[5],inactive
same,outcome,[6],inactive
same,outcome,[7],inactive
same,outcome,[8],inactive
same,outcome,[9],inactive
same,outcome,[17],inactive
same,outcome,[18],inactive
same,outcome,[10],inactive
same,AC50,[11],40 µM (active)
same,AC50,[12],50 µM (active)
same,outcome,[13],inactive
same,outcome,[14],inactive
same,outcome,[15],inactive

# — PubChem BioAssay (EPA / NIEHS)
